# High-throughput results: PubChem BioAssay, National Center for Advancing Translational Sciences (NCATS)
# A selection: hits, their analogues and other compounds. The true share with any hit is near 9.2%.
# FLuc counter: qHTS profiling assay for firefly luciferase inhibitor/activator using purifed enzyme and Km concentrations of substrates (counterscreen for miR-21 project). purified FLuc, Km substrates, luminescence inhibition. Potency, µM (doses to about 57.5 µM), inactives show at the highest dose activity change, negative = inhibition, most hits filed as inhibitors. 6.9% of 360,000 active. AID 588342, 2011;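 further: plate controls were vehicle for no effect and reference inhibitor for full effect; nearly all actives have a fitted effect of over 55% in size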
# Target sequence (P08659 whole entry, looked up): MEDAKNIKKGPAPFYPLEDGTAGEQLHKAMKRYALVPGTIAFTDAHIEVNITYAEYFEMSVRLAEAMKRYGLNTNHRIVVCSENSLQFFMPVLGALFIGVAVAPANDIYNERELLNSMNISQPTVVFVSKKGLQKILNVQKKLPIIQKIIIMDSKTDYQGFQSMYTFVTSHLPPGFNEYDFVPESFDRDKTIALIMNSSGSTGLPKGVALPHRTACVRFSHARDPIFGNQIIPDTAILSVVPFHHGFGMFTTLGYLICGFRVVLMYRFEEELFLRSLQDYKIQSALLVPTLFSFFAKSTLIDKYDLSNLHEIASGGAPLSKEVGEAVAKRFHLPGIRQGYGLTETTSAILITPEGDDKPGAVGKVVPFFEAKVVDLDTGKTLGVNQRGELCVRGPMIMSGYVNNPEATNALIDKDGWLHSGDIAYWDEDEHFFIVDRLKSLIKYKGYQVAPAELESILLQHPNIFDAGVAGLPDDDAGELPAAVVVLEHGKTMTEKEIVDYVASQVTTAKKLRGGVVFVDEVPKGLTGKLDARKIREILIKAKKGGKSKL
#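 Purified P. pyralis luciferase (10nM final) with 10uM D-luciferin and 10uM ATP (Km levels) in 50mM Tris acetate pH 7.5, 10mM Mg acetate, 0.01% Tween-20, 0.05% BSA; qHTS 6-point titration, ~60 µM downward; luminescence read.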
# ELG1 DNA repair: qHTS screen for small molecules that inhibit ELG1-dependent DNA repair in human embryonic kidney (HEK293T) cells expressing luciferase-tagged ELG1 | HEK293T ELG1-luciferase reporter, luminescence, 16 h; DNA damage induced by 5-fluorouridine | Potency, µM (series often up to 46.1 µM), inactives show at the top dose activity change, negative = inhibition, hits mostly inhibitors | 2.3% of 330,000 active; further: on the % scale 0 is the no-effect control and ±100 the full control effect; nearly all actives have a fitted effect of over 55% in size
#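 DMSO vehicle served as the neutral condition. Each well held 2,000 cells given 5-fluorouridine plus compound; after 16 hr at 37 °C/5% CO2, ONE-Glo was added and luciferase measured 30 min later.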
# Rab9 promoter act: qHTS Assay for Rab9 Promoter Activators; Potency, µM (highest dose often 9.22 µM), inactives show top-dose activation, negative = inhibition, usual class: activators; Huh7 Rab9 promoter-luciferase reporter, luminescence, 24 h; 2.8% of 320,000 active; AID 485297, 2010; further: % of control where 0% means no effect; nearly all actives have a fitted effect of over 60% in size
#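 Luminescence from Amplite-detected luciferase (10 minutes, ambient) reports Rab9 promoter activation. Before that, stable Rab9-luciferase Huh7 cells (1500/well, reduced-serum OP-MEM I plus 10% FBS) were exposed to compound for 24 hours at 37C.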
# SMN2 splice enh: qHTS Assay for Enhancers of SMN2 Splice Variant Expression. HEK293 SMN2-luciferase splicing reporter, luminescence, 30-36 h. Potency, µM (top dose mostly 46.1 µM), without a hit: at the highest dose activity change, positive = activation, most hits filed as activators. 2.8% of 210,000 active. AID 1458, 2008; further: % of control where 0% means no effect; nearly all actives have a fitted effect of over 55% in size
#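 HEK293 cells carry an SMN2 minigene-luciferase reporter in which exon 7 inclusion puts luciferase in frame. Cells were seeded at 2000 cells/well, attached for 10-12 hours, then exposed to compounds for 30-36 hours at 37C before ONE-Glo luminescence.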
# NPC1 promoter act: qHTS Assay for NPC1 Promoter Activators; Potency, µM (doses to about 9.22 µM), for the others: at the highest dose activation, most hits filed as activators; 2.4% of 320,000 active; Huh7 NPC1 promoter luciferase reporter, 24 h; further: % of control where 0% means no effect; nearly all actives have a fitted effect of over 60% in size
#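 Cells: Huh7 expressing luciferase under the NPC1 promoter, 1500/well. Seeded 2 h, compound added, incubated 24 h at 37 °C. Luciferase reagent, 10 min ambient, then luminescence.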
# ELG1 genotoxic: qHTS screen for small molecules that induce genotoxicity in human embryonic kidney (HEK293T) cells expressing luciferase-tagged ELG1 | Potency, µM (titrated, usually from 46 µM), inactives show top-dose activity change, positive = activation, actives largely listed as activators | HEK293T ELG1-luciferase reporter, luminescence, 16 h | 1.3% of 330,000 active; further: % of control where 0% means no effect; nearly all actives have a fitted effect of over 60% in size
#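 Genotoxic stress is detected as increased luminescence from luciferase-tagged ELG1 in HEK293T cells, measured with ONE-Glo after a 16 hr treatment at 37 °C.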
# * marks the source's active call; other numbers are inactive results; ? = inconclusive; . = not tested or not shown; [ ] = remark or other dose. The call rests on the fitted dose curve; in most records, active means well fitted curve in the direction sought with a large enough effect; inconclusive means small, poorly fitted or top-dose-only effect, or another doubt; inactive means no such curve, though single readings can be large; an effect the other way counts as inactive or inconclusive. Potency means the concentration at half of the fitted maximal effect.
SMILES,FLuc counter,ELG1 DNA repair,Rab9 promoter act,SMN2 splice enh,NPC1 promoter act,ELG1 genotoxic
O=C(CSc1ccccn1)Nc1ccc2c(c1)oc1ccccc12,13.5µM*,?,29.2%,17.8µM*,24.0%,15.3%
O=C(Nc1ccccc1NC(=O)c1ccc(F)cc1)c1ccc(F)cc1,-0.5%,-7.8%,-2.8%,.,-3.6%,-2.4%
CN(C)S(=O)(=O)c1ccc(NC(=S)NC(=O)c2cccs2)cc1,?,6.6%,13.5%,.,0.1%,-0.7%
Cc1cccn2c(=O)c3cc(C#N)c(=NC(=O)c4cccs4)n(CCCOC(C)C)c3nc12,1.0%,0.0%,3.1%,.,-0.6%,-6.4%
COc1ccc(NC(=O)/C(C#N)=C\c2ccc(N3CCOCC3)o2)cc1,1.9µM*,?,?,.,?,9.1%
Cc1cccc(C)c1OCc1cc(C(=O)N2CCCC2c2nonc2C)no1 (centres undefined),-2.8%,?,7.0%,.,3.5%,-3.2%
CCOc1cccc(C(=O)NC(=S)Nc2cccnc2)c1,?,?,21.6%,17.2%,17.9%,8.4%
CC#CCN1c2ccccc2[C@]23C[C@@H](C(=O)OC)N(S(=O)(=O)c4ccc(C#N)cc4)C2=NC(C(=O)OC)=C(C(=O)OC)[C@H]13,.,.,.,8.7%[9.22 µM],.,.
CCCCCOc1ccc(Cn2c(=O)oc3ccc(C)cc32)cc1OC,3.1%,.,.,-20.4%,.,.
CCCCn1nc(C(=O)Oc2ccc3c(C)cc(=O)oc3c2)c2ccccc2c1=O,9.5%,-18.3%,-0.3%,?,-1.3%,-0.2%
COc1ccc(NC(=O)CSCC(=O)Nc2ccc(C)c(S(=O)(=O)N3CCCCCC3)c2)cc1,-2.7%,?,2.0%,.,-4.8%,-5.7%
CN(Cc1c(F)cccc1Cl)C(=O)CCc1c[nH]c2ccccc12,-11.6%,-1.8%,3.1%,.,1.1%,0.9%
COc1cccc(C(=O)N/N=C/c2ccc(OC3CSC3)cc2)c1,15.1µM*,15.8%,9.5%,-39.3%,-3.8%,?
COc1ccccc1NC(=O)CSc1nnc(NC(=O)NC2CCCCC2)s1,2.39µM*,.,.,.,.,.
COc1ccc(C(=O)Nc2ccc3nc(C)c(C)nc3c2)cc1,?,?,13.6%,.,24.0%,8.0%
COc1ccc(/C=N/n2c(-c3ccco3)nc3ccccc3c2=O)cc1,-15.4%,?,-1.5%,-32.0%,1.9%,2.0%
COC(=O)c1cccc(NC(=S)NCc2ccco2)c1,?,-11.6%,0.2%,-5.6%,3.6%,3.1%
CCOc1ccc2nc(N(Cc3cccnc3)C(=O)c3ccco3)sc2c1,16.9µM*,.,.,.,.,.
CC(C)(C)C#CCn1c(/C=[N+](\[O-])C2CCCCC2)nc2ccccc21,-0.1%,-7.3%,0.1%,.,2.0%,-0.6%
Cc1cccc(NC(=O)CSc2ccc3nnc(-c4cccnc4)n3n2)c1,1.8%,-0.1%,8.7%,.,-3.8%,7.2%
COc1ccc2cc(CN(CC3CCCO3)C(=S)Nc3ccccc3)c(=O)[nH]c2c1 (centres undefined),-4.9%,8.2µM*,-32.8%,.,-24.4%,-9.0%
O=C(Nc1ccc(SC(F)F)cc1)C12CCC(CC1)C2,10.7µM*,?,29.7%,16.4%,27.7%,5.9%
c1ccc(-c2nnc(-c3ccco3)o2)cc1,21.3µM*,?,3.16µM*,.,3.16µM*,2.06µM*
CCCCn1c(=S)[nH]c2ccc(N3CCOCC3)cc2c1=O,-10.4%,-24.2%,0.1%,-9.3%,14.3%,-6.2%
